We go through 42 compounds from PubChem BioAssay AID1645882 (National Center for Advancing Translational Sciences (NCATS), 2021).

Each structure is given as a SMILES string. “And” between values parts separate entries of the source, which are not always exact repeats. Identical values can stand only once. Screen size: about 16,000 compounds; about 120 (0.75%) were called active. Not shown: some 4% with an inconclusive outcome. Calls come from the whole dose curve; as a rule, active = well fitted inhibition curve with a large enough effect; inconclusive = small, poorly fitted or top-dose-only effect; inactive = no such curve, though single readings can be large or run the other way. The sample as a whole holds a higher share of actives than the screen did. Some compounds were tested as several samples or in several runs, with calls that do not always agree.
Potency is the fitted concentration of half-maximal effect.

Sequence of Rap guanine nucleotide exchange factor 3 (Homo sapiens) (O95398 whole entry, looked up): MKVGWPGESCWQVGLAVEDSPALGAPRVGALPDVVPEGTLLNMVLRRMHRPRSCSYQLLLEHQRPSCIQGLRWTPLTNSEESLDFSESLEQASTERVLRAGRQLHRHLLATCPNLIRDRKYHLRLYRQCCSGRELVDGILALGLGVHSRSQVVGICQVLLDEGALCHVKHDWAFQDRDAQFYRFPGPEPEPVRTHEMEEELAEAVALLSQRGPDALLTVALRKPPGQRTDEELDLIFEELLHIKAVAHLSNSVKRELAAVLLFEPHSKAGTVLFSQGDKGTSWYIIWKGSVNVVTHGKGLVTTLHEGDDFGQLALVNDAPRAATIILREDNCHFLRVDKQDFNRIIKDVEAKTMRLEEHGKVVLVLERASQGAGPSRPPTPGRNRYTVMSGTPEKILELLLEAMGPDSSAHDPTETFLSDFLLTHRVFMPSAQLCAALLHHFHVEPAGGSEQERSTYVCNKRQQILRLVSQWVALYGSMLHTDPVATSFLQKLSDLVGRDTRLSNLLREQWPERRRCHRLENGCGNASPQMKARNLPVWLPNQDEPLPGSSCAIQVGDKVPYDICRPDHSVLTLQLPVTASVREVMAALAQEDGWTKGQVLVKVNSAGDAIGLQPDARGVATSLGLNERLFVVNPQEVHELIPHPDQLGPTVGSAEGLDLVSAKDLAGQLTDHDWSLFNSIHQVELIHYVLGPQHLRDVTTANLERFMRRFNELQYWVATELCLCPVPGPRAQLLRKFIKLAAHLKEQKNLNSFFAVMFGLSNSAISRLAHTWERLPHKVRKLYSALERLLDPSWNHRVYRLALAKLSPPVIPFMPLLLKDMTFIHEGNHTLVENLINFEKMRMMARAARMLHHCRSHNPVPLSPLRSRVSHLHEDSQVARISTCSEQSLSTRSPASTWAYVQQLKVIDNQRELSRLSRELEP

In this assay the target is Rap guanine nucleotide exchange factor 3 (Homo sapiens) (UniProt O95398). Nature of the assay: Validation qHTS for antagonist of cAMP-regulated guanine nucleotide exchange factor 3 (EPAC1). Note: nearly all actives have a fitted effect of over 75% in size. As to conditions: EPAC1 Rap1B-BODIPY-GDP exchange, fluorescence; series mostly up to 150 µM; activity change, negative = inhibition: at the top concentration. The source says:
Assay Provider (PI): Xiaodong Cheng Ph.D.
The University of Texas Medical Branch, […], TX
In multi-cellular eukaryotic organisms, the effects of cAMP are transduced by two ubiquitously-expressed intracellular cAMP receptors, the classic protein kinase A/cAMP-dependent protein kinase (PKA/cAPK) and the more recently discovered exchange protein directly activated by cAMP/cAMP-regulated guanine nucleotide exchange factor (EPAC/cAMP-GEF). Both PKA and EPAC are ubiquitously expressed in all tissues, and an increase in intracellular cAMP levels will lead to the activation of both PKA and EPAC. Therefore, careful dissections of the individual role and relative contribution of EPAC and PKA within the overall cAMP signaling in various model systems are critical for further elucidating the mechanism of cAMP signaling. To date no EPAC-specific antagonists and agonist, as well as isoform-specific agonists have been reported, and developing EPAC-specific pharmacological probes to determine the physiological functions that EPAC play in the overall cAMP-mediated signaling remains a major challenge within the research field. Furthermore, identified regulators of EPAC may lead to new mechanism-based therapeutic strategies specifically targeting the EPAC / cAMP-signaling components as EPAC has been implicated to play important roles in major human pathological conditions such as diabetes, heart disease, and cancer.
This qHTS will be used to screen the Molecular Libraries Small Molecule Repository (MLSMR) as a concentration-titration series using the NCGC unique quantitative screening (qHTS) platform to find activators for EPAC1. In addition, this assay will also be used as a counterscreen for the EPAC2 qHTS. This fluorescent based assay is developed and validated for EPAC1 that measures exchange using EPAC effector Rap1 complex with BODIPY-GDP, a GDP analog with a tethered fluorophores. Activators are identified by monitoring the change in fluorescence signal as the exchanged free BODIPY-GDP has a reduced fluorescence compared to Rap1-bound BODIPY-GDP. Increase in signal (activation) is the desired outcome for the EPAC1 agonist while no activity in this assay is desired for the EPAC2 agonist counterscreen.
[1] de Rooij, J., Zwartkruis, F. J., Verheijen, M. H., Cool, R. H., Nijman, S. M., Wittinghofer, A., and Bos, J.L. (1998) Nature 396, 474-477.
Briefly, three uL of reagents (100 nM EPAC1, 250 nM RAP1B-BODIPY-GDP, 50 uM GDP) were dispensed into a 1536-well Greiner black solid-bottom medium binding assay plate. Controls and test compounds (23 nL) were transferred to the plate via a Kalypsys pin tool equipped with a 1536-pin array. The plates were centrifuged at 1,000 rpm for 15 seconds followed by 5 minute incubation at room temperature. The assay plates were read at 5 minute intervals for 30 minutes in the ViewLux plate reader using 480nm excitation and 540nm emission filters. The results were normalized to the […] positive control ATA and DMSO.
`CCOc1ccc(S(=O)(=O)O)c2cccnc12`: the “activity change, negative = inhibition” value is 11.2% (inactive).

For the compound `O=C(Cn1cccn1)N1CCOc2c(cc(-c3ncc(C(F)(F)F)cc3Cl)cc2OCC2CCCO2)C1` (configuration not stated), the “activity change, negative = inhibition” value was 24.5% (inactive).

In the case of `CSc1nc(C(=O)NCc2nc(-c3cccc(NC(=O)c4ccc(C)s4)c3)oc2C)cs1`, the “activity change, negative = inhibition” value is 5.03% (inactive).

As to `COc1ccc(C2Sc3ccccc3N(CCN(C)C)C(=O)[C@@H]2OC(C)=O)cc1` (some centres not stated), the Potency result is “inactive”.

As for `C=CC1=C(C)C2=CC3=NC(=C(CC(=O)[O-])C4=NC(=C(C)C4=C([O-])[O-])C=c4[n-]c(c(C)c4CC)=CC1=N2)C(CCC(=O)[O-])C3C.[Cu+2].[Na+].[Na+].[Na+]` (configuration not stated), the Potency is 89.1 µM (active).

As to `CN(CCOc1ccc(CC2SC(=O)NC2=O)cc1)c1ccccn1` (configuration not stated), the “activity change, negative = inhibition” value was 16.9% (inactive).

Take `Cc1cccc(CNc2ccnc(-c3ccccc3Cl)n2)c1`: the “activity change, negative = inhibition” value was -8.78% (inactive).

Turning to `COc1c(O)cc2c(=O)oc3c(OC)c(O)cc4c(=O)oc1c2c34`, the Potency result was “inactive”.

On to `Cc1ccc(C(=O)Nc2cccc(-c3nc(CNC(=O)c4ccc(F)cc4Cl)c(C)o3)c2)s1`, for which the “activity change, negative = inhibition” value is -17.1% (inactive).

With `Cc1ncc2c(c1CNC(=O)c1ccc3c(c1)OCO3)CCN(C(=O)c1scc3c1CCCC3)C2`, the Potency result was “inactive”.

With `CC1(COc2ccc(C[C@H]3SC(=O)NC3=O)cc2)CCCCC1`, the Potency was 89.1 µM (active).

Regarding `CC1COC2=C1C(=O)C(=O)c1c2ccc2c1CCCC2(C)C` (configuration not stated), the “activity change, negative = inhibition” value is -18.5% (inactive).

Consider `CN(C)C(=O)CCSC(SCCC(=O)O)c1cccc(/C=C/c2ccc3ccc(Cl)cc3n2)c1` (configuration not stated), for which the “activity change, negative = inhibition” value was -25.4% (inactive).

Turning to `CC(C)CCCC(C)C1CCC2C3CC=C4CC(=O)CC[C@@]4(C)C3CC[C@@]12C` (some centres not stated), the “activity change, negative = inhibition” value is 15.4% (inactive).

In the case of `CC(C)(Sc1ccc(CCN(CCCCC2CCCCC2)C(=O)NC2CCCCC2)cc1)C(=O)O`, the Potency is 44.7 µM (active).

With `Nc1nc2c(c(=O)[nH]1)N(C=O)C(CNc1ccc(C(=O)NC(CCC(=O)O)C(=O)O)cc1)CN2` (configuration not stated), the “activity change, negative = inhibition” value was 12.1% (inactive).

Turning to `NC(C(=O)O)c1cc(O)cc(O)c1` (configuration not stated), the “activity change, negative = inhibition” value was 23.2% (inactive).

Take `CC1O[C@@H](O[C@H]2C(Oc3cc(O)c4c(=O)cc(-c5ccc(O)cc5)oc4c3)OC(CO)C(O)C2O)C(O)C(O)C1O` (some centres not stated): the Potency entry is “inactive”.

As for `Oc1c(Cl)cc(Cl)cc1Sc1cc(Cl)cc(Cl)c1O`, the Potency was 79.4 µM (active).

`Cc1ncc2c(c1CNC(=O)c1ccsc1)CCN(C(=O)c1c(F)cccc1Cl)C2`: the “activity change, negative = inhibition” value is 8.26% (inactive).

`O=C1c2c(O)cccc2[C@H]([C@@H]2O[C@H](CO)[C@@H](O)[C@H](O)[C@H]2O)c2cc(CO)cc(O)c21`: the “activity change, negative = inhibition” value was 4.72% (inactive).

Take `S=C=Nc1ccc(N=C=S)cc1`: the “activity change, negative = inhibition” value was 17.2% (inactive).

For `Cc1ccc(CN2C[C@H](Sc3ccccn3)C[C@H]2C(=O)Nc2ccc3sc(C)nc3c2)c(C)c1`, the “activity change, negative = inhibition” value is 2.23% (inactive).

`Nc1nc2c(nc(Br)n2[C@@H]2O[C@H]3COP(=O)(O)O[C@H]3[C@@H]2O)c(=O)[nH]1`: the “activity change, negative = inhibition” value is -21.7% (inactive).

Consider `COc1ccc(SC[C@H](C)CN2CC[C@H](C(C)(C)C)CCC2=O)cc1`, for which the “activity change, negative = inhibition” value is -22.7% (inactive).

On to `CCCOC(=O)c1cc(O)c(O)c(O)c1`, for which the “activity change, negative = inhibition” value was -15.6% (inactive).

`Oc1ccc(C2Oc3cc(O)cc(O)c3CC2O)cc1` (configuration not stated): the “activity change, negative = inhibition” value was 2.55% (inactive).

For `COC(=O)[C@@H]1[C@@H]2C[C@H]3c4[nH]c5ccccc5c4CCN3C[C@@H]2CC[C@@H]1O`, the Potency result was “inactive”.

Consider `Cc1ccc(S(=O)(=O)O)cc1C`, for which the “activity change, negative = inhibition” value is 11.8% (inactive).

Take `CC(C)c1ccc2c(c1)c(SC(C)(C)C)c(CC(C)(C)C(=O)O)n2Cc1ccc(Cl)cc1`: the Potency was 28.2 µM (active).

As to `Cc1cccc(/C=C/c2cccs2)n1`, the Potency entry is “inactive”.

As for `Cc1ccccc1C(=O)NC(C)c1nnc2n1CCN(Cc1ccc(F)cc1)CC2` (configuration not stated), the “activity change, negative = inhibition” value was 11.9% (inactive).

Turning to `O=C(/C=C/c1ccc(O)c(O)c1)OC(Cc1ccc(O)c(O)c1)C(=O)O` (configuration not stated), the Potency entry was “inactive and 100 µM (active)”.

`COc1ccc(CNc2ncnc3ccc(-c4ccc(N(C)C)cc4)cc23)c(OC)c1`: the “activity change, negative = inhibition” value was -8.56% (inactive).

On to `O=C(c1cccc(F)c1)N1CCC2(CCCN(c3ccncc3)C2)CC1`, for which the “activity change, negative = inhibition” value was 6.3% (inactive).

Take `CCc1cccc2c(C(O)c3c[nH]c4ccccc34)c[nH]c12` (configuration not stated): the “activity change, negative = inhibition” value was -21.8% (inactive).

`N#C/C(=C\c1c[nH]c2ccccc12)C(=O)c1ccc(O)c(O)c1`: the “activity change, negative = inhibition” value was 23.5% [at 75.8 µM] (inactive).

Consider `O=C(Nc1ccc(/C=C/c2ccc(NC(=O)c3cc(S(=O)(=O)O)c4cccnc4c3O)cc2S(=O)(=O)O)c(S(=O)(=O)O)c1)c1cc(S(=O)(=O)O)c2cccnc2c1O`, for which the Potency is 44.7 µM (active).

Take `O=c1c(-c2ccccc2)nc2cncnc2n1Cc1ccccc1`: the “activity change, negative = inhibition” value was 2.28% (inactive).

`NC(Cc1ccc(O)c(O)c1)C(=O)O` (configuration not stated): the Potency was 50.1 µM (active).

As for `Cc1cnc(-n2ncc(C(=O)NCCN3CCOCC3)c2C2CC2)nc1-c1cccs1`, the “activity change, negative = inhibition” value was 5.26% (inactive).

For `COc1ccc(C(=O)NCC2Cc3cc(C)cc(-c4cc(C(C)=O)ccc4F)c3O2)c(OC)c1OC` (configuration not stated), the “activity change, negative = inhibition” value is 11.9% (inactive).
